# Screening results (PubChem)
# In the library only some 6% were active in any assay of this set; here they are far more common.
# Tau fluor cs – counter-screen for tau fibril formation inhibitors | Potency, µM (titrated, usually from 57.7 µM), for the others: at the top dose activity change, negative = decrease | hit rate 0.93% among 280,000 | tau K18 P301L Alexa594 fluorescence, heparin fibrillization | AID 1463; note: nearly all actives have a fitted effect of over 55% in size
#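 Human tau K18 P301L (15 uM unlabeled, 0.24 uM Alexa 594-labeled) in 100 mM sodium acetate pH 7 with 20 uM heparin, 6 hr at 37 C. ThT 30 uM added, 1 hr ambient; Alexa 594 FP and total fluorescence read at 555/632 nm.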
# Sfp inh – inhibitors of Bacillus subtilis Sfp phosphopantetheinyl transferase; Potency, µM, inactives show largest response in the series, negative = inhibition, actives largely listed as inhibitors; Biochemical Sfp PPTase activity, qHTS; hit rate 3.5% among 310,000;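 note: the enzyme is Sfp with the accession as filed and its product quenches rhodamine fluorescence; 0% = enzyme reaction without inhibitor and -100% = no enzyme wells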
#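 Sfp 15 nM + cpd, 15 min RT; start w/ rhodamine-CoA 5 uM, BHQ-2-YbbR 12.5 uM (final); 50 mM Hepes pH 7.6, 10 mM MgCl2, 0.01% NP-40, 0.01% BSA; read 525/598 nm at 0 and 30 min.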
# Tau fibril ThT – tau fibrillization inhibition (ThT binding). P10636. recombinant tau K18 P301L (four-repeat tau fragment), heparin-induced fibrillization, ThT fluorescence. Potency, µM (top dose mostly 57.4 µM), inactives show top-dose activity, negative = inhibition, hits mostly inhibitors. hit rate 2.1% among 270,000. AID 1460; note: nearly all actives have a fitted effect of over 55% in size
#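 K18 P301L tau (15 uM + 0.24 uM Alexa 594-tagged), heparin 20 uM, NaOAc pH 7, 6 h 37 C; ThT 30 uM, 1 h RT, ex 450/em 510 nm.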
# PLK1 PBD inh – inhibitors of human PLK1 polo-box domain binding; P53350; Plk1 PBD binding of FITC phosphopeptide, fluorescence polarization; Potency, µM, for the others: max response, negative = inhibition, usual class: inhibitors; hit rate 2.8% among 360,000; AID 720504; note: series mostly up to about 57 µM; nearly all actives have a fitted effect of over 65% in size
# Target sequence (P53350 whole entry, looked up, the tested form may be a part): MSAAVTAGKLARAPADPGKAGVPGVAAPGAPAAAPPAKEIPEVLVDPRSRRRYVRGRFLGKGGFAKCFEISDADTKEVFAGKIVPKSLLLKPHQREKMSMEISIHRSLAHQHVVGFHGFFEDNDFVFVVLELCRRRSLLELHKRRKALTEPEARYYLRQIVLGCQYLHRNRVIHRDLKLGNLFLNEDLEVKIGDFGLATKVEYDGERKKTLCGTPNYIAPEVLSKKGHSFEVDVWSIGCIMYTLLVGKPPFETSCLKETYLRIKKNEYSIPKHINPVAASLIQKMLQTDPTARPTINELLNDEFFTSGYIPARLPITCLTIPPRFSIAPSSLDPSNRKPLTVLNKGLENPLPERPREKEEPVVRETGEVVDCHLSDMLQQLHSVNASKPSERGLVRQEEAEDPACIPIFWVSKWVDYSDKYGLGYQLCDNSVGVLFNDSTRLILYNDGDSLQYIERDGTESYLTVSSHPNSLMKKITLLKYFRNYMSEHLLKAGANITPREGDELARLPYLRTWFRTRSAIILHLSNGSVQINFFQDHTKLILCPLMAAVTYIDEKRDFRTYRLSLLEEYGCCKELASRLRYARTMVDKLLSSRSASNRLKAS
# Tau FP inhib – blocks human tau fibril formation measured by polarization; P10636; K18 P301L tau heparin fibrillization, Alexa594 FP, 6 h; hit rate 0.39% among 280,000; AID 1468; Potency, µM (series often up to 57.7 µM), for inactives: at the highest dose activity, negative = inhibition, usual class: inhibitors; note: nearly all actives have a fitted effect of over 55% in size
#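 K18 P301L tau (15 uM unlabeled/0.24 uM Alexa 594-labeled, final) + compound + heparin 20 uM final; 100 mM NaOAc pH 7; 6 hr 37 C; ThT 30 uM final added, 1 hr RT; FP ex 555/em 632 nm.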
# VDR inh – inhibitors of human vitamin D receptor. P11473. VDR-SRC2-3 peptide fluorescence polarization, 2 h. Potency, µM, inactives show max response, negative = inhibition, hits mostly inhibitors. hit rate 0.93% among 400,000. AID 504847
#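 Measured by FP: displacement of SRC2-3 coactivator peptide from VDR by library compounds, following a two-hour ambient incubation.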
# The depositor's hits bear a star; u = inconclusive; x = not tested or not shown; [ ] = another dose, or the depositor's remark. Calls come from the whole dose curve; as a rule, active = well fitted curve in the direction sought with a large enough effect; inconclusive = small, poorly fitted or top-dose-only effect, or another doubt; inactive = no such curve, though single readings can be large; an effect the other way counts as inactive or inconclusive. Unless noted, % is set by controls: 0 for no effect and ±100 for the full control effect; potency is the fitted concentration of half-maximal effect.
SMILES,Tau fluor cs,Sfp inh,Tau fibril ThT,PLK1 PBD inh,Tau FP inhib,VDR inh
CCOC(=O)C1CCCN(C(=O)Cn2ncc3c(C)n(Cc4ccccc4Cl)c(C)c3c2=O)C1 (stereo not drawn),-2%,x,u,x,5%,5%
N#C/C(C(=O)c1ccccc1)=C1/SC=C(N)N1c1ccccc1,-29%,35µM*,28µM*,x,u,x
CS(=O)(=O)N1CCC2(CC1)CN(Cc1nccs1)C2,x,19%,x,x,x,-2%
NS(=O)(=O)c1ccc(NC(=S)NC(=O)/C=C/c2ccco2)cc1,-27%,20µM*,u,-9%,-6%,-4%
COc1ccc(S(=O)(=O)/N=C2/NC(=O)/C(=C/c3ccco3)S2)cc1,-13%,-15%,u,-27%,u,1%
O=C(Sc1nnc(-c2ccccc2)o1)N1c2ccccc2Sc2ccccc21,u,-10%,u,67µM*,13%,9%
CCN(CC)c1cc(C)c2cc(NC(=O)c3cccc(OC)c3)ccc2n1,u,x,u,x,9%,-12%
CCc1ccc2nc3sc(C(=O)N4CCc5ccccc54)c(N)c3cc2c1,0%,-20%,u,x,7%,x
O=C(Nc1nnc(S(=O)(=O)N2CCCC2)s1)c1ccc(F)cc1,u,x,u,x,1%,13%
CN(NC(=O)/C=C/C(=O)O)c1ncc(C(F)(F)F)cc1Cl,-2%,56µM*,-7%,-12%,-3%,-30%
O=C(Cn1ccc2cc(S(=O)(=O)N3CCCCC3)ccc21)NCCc1ccccc1Cl,-26%,x,-3%,x,-9%,11%
N#C/C(=C\c1cccnc1)C(=O)Nc1ccccc1,-9%,9%,-11%,-16%,9%,u
Cc1cccc(OCC(=O)Nc2nnc(S(=O)(=O)N3CCc4ccccc43)s2)c1,-11%,x,u,x,0%,5%
NC(=O)c1ccc(N=Nc2c(-c3ccccc3)[nH]n(-c3ccccc3)c2=O)cc1,u,-11%,u,x,15%,x
O=S(=O)(NCC(c1cccs1)S(=O)(=O)c1ccccc1)c1ccccc1 (stereo not drawn),-7%,x,-1%,x,0%,2%
CCN(CC)S(=O)(=O)c1cccc(C(=O)NCC2CCCCC2)c1,x,18%,x,24µM*,x,u
C=CCn1c2ccccc2c2n[nH]c(=S)nc21,x,40µM*,x,0%,x,u
COC(=O)C1=C(C)NC(=O)NC1c1ccc(OC)c(OC)c1 (stereo not drawn),x,x,x,-11%,x,x
COc1ccc(S(=O)(=O)n2nc(OC(=O)c3ccncc3)cc2N)cc1,12%,-5%,u,27µM*,9%,u
O=C(Nc1ccccc1)c1cc(C2COCCN2C(=O)CCCc2ccccc2)on1 (stereo not drawn),x,x,x,0%,x,x
Cc1ccc(C)c(NC(=S)/C(=C(\[O-])c2ccc(Cl)s2)[n+]2ccccc2)c1,-15%,50µM*,u,-9%,-6%,-20%
O=C(Nc1ccc(Nc2ccccc2)cc1)Nc1ccccc1Cl,4µM*[quencher],11%,4µM*,-7%,u,12%
CC(C)c1cccc(C(C)C)c1NC(=O)CNCC(O)c1ccccc1 (stereo not drawn),x,-13%,x,4%,x,5%
COc1ccc(NC(=O)/C(Cl)=C(/Cl)S(=O)Cc2ccccc2Cl)cn1 (stereo not drawn),-11%,22µM*,8.9µM*,1.5µM*,u,u
CCN(CC)S(=O)(=O)c1ccc2oc(C(=O)O)c(C)c2c1,5%,19%,0%,-6%,6%,5%
SMILES,Tau fluor cs,Sfp inh,Tau fibril ThT,PLK1 PBD inh,Tau FP inhib,VDR inh
Cc1ccc(OCC(=O)NC(=S)Nc2ccccn2)c(Br)c1,x,6%,x,5%,x,0%
COc1cccc2c1NC(C(=O)O)C1CC=CC21 (stereo not drawn),u,7.9µM*,16µM*,27µM*,u,-18%
Cc1cc(C(=O)CSc2ncccn2)c(C)n1Cc1ccco1,6%,56µM*,0%,-6%,1%,13%
Cc1ccc(NC(=O)CSC2=C(C#N)C(c3ccco3)CC(=O)N2)cc1 (stereo not drawn),-24%,-8%,-11%,-7%,-2%,-15%
CCOc1ccc(-n2c(-c3ccco3)nc3c(cnn3-c3ccc(C)cc3)c2=O)cc1,-9%,23%,5%,-7%,-10%,17%
COc1cc(/C=C(/C(=O)c2cccs2)c2nc3ccccc3[nH]2)cc(OC)c1O,u,-22%,14µM*,-8%,-2%,50µM*
Cc1cccc(-c2cc(C(=O)NCCCn3ccnc3)c3ccccc3n2)c1,-23%,-5%,-13%,x,6%,x
O=C(CCS(=O)(=O)c1ccc(Br)cc1)NCCc1ccccc1,x,16%,x,30µM*,x,18%
O=C(O)c1cccc(CSc2nc(-c3ccc(Cl)cc3)cc(C(F)(F)F)n2)c1,-8%,-6%,u,27µM*,-9%,u
Cc1ccc(S(=O)(=O)N2CCN(C(=O)c3ccc(-n4cncn4)c([N+](=O)[O-])c3)CC2)c(C)c1,x,x,x,-4%,x,x
CN1CCN(C(=O)CCN2C(=O)/C(=C\c3ccc(Cl)cc3Cl)SC2=S)CC1,-22%,2%,u,42µM*,u,2%
Cc1ccc(C)c(C(=O)CSc2nc(-c3ccccc3)nc3c2CCCC3)c1,-14%,x,-11%,x,-2%,-15%
c1ccc2oc(-c3csc(N4CCOCC4)n3)cc2c1,-30%,56µM*,u,-18%,2%,u
O=C(COC(=O)c1ccccc1SCC(=O)NC1CCS(=O)(=O)C1)NC1CCS(=O)(=O)C1 (stereo not drawn),4%,-6%,6%,-7%,-9%,9%
CCOC(=O)N1CCN(C(=O)CN(c2cccc(Cl)c2)S(=O)(=O)c2ccccc2)CC1,-10%,x,-1%,x,-6%,-6%
COc1ccc(CN2CCN(C(=O)c3cccc4ccccc34)CC2)cc1OC,x,u,x,-14%,x,-14%
N/C(Cc1ccc(Cl)cc1)=N\OC(=O)CCc1ccccc1,x,x,x,4%,x,x
CSc1oc(-c2cccs2)nc1S(=O)(=O)c1ccccc1,-17%,89µM*,x,u,-13%,-21%
CCCSC1=C(C#N)C(c2cccs2)CC(=O)N1 (stereo not drawn),-6%,25µM*,-10%,24µM*,-1%,-8%
COc1ccc(C(=O)c2c(C)oc3ccc(O)c(CN4CCOCC4)c23)cc1,-18%,56µM*,-9%,-11%,-12%,-24%
